Measured values reported in PMC7862700, “An all-to-all approach to the identification of sequence-specific readers for epigenetic DNA modifications on cytosine”.

How the values were obtained:
Assay in all cases: DAPPL (digital affinity profiling via proximity ligation, sequencing); 10 mM Tris-HCl pH 7.5, 50 mM NaCl, 1 mM DTT, 4% glycerol, room temperature, 30 min; GST-TFs on glutathione beads, 16-mer random dsDNA library, 0.1% formaldehyde crosslink after washing; high values mean tight binding
FEV = molecular target: T1, FEV (Homo sapiens, UniProt Q99581 1-238); details: protein: recombinant; tags: N-terminal GST; dsDNA, one strand shown
T1 sequence: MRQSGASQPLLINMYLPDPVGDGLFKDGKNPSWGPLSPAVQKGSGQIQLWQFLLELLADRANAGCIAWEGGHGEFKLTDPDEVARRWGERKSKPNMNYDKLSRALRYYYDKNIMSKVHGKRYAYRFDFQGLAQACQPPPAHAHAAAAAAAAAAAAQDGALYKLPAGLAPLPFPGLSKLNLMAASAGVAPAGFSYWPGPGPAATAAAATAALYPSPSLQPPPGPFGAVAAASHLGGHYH
Procedure, shortened: (§1)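 Yeast served to express human transcription factors as GST fusions, which were then captured on glutathione beads and labelled with DNA barcodes. Pooled with a tag-only sample, they were incubated with 200 nmole of a 16-mer random double-stranded DNA library for 30 min at room temperature in Tris/NaCl/DTT/glycerol buffer, washed, crosslinked with 0.1% formaldehyde, ligated by proximity, amplified by PCR and sequenced. Dividing each hexamer's read frequency for a factor by its frequency for the tag-only sample gives the binding signal.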

ETV5 = ETV5 (Homo sapiens, UniProt P41161 1-510); details: protein: recombinant; tags: N-terminal GST; dsDNA, one strand shown
Procedure, shortened: as §1

HSF1 = HSF1 (Homo sapiens, UniProt Q00613 1-529); details: protein: recombinant; tags: N-terminal GST; chain copies: 3; dsDNA, one strand shown
Procedure, shortened: as §1

SPIC = molecular target: T2, SPIC (Homo sapiens, UniProt Q8N5J4 1-248); details: protein: recombinant; tags: N-terminal GST; dsDNA, one strand shown
T2 sequence: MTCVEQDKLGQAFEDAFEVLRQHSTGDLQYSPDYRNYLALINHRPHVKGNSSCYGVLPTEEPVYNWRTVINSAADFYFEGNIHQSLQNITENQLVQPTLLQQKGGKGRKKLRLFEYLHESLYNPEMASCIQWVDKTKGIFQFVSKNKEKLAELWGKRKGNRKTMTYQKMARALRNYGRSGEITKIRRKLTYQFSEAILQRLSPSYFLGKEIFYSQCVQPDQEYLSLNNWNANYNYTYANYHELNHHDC
Procedure, shortened: as §1

ELF4 = ELF4 (Homo sapiens, UniProt Q99607 1-663); details: protein: recombinant; tags: N-terminal GST; dsDNA, one strand shown
Procedure, shortened: as §1

ELK4 = molecular target: T3, ELK4 (Homo sapiens, UniProt P28324-2 1-405); details: protein: recombinant; tags: N-terminal GST; dsDNA, one strand shown
T3 sequence: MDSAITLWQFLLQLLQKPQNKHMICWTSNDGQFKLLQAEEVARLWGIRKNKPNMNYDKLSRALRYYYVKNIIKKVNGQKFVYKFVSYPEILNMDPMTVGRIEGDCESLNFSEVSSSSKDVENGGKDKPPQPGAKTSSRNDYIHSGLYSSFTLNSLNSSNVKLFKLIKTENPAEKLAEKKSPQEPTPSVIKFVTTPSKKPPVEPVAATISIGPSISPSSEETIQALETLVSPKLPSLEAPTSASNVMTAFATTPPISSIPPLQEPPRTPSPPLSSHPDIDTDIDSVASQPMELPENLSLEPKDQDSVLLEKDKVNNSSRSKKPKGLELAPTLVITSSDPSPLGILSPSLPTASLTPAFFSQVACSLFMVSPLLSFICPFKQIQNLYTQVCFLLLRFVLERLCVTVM
Procedure, shortened: as §1

ETV2 = molecular target: T4, ETV2 (Homo sapiens, UniProt O00321 1-342); details: protein: recombinant; tags: N-terminal GST; dsDNA, one strand shown
T4 sequence: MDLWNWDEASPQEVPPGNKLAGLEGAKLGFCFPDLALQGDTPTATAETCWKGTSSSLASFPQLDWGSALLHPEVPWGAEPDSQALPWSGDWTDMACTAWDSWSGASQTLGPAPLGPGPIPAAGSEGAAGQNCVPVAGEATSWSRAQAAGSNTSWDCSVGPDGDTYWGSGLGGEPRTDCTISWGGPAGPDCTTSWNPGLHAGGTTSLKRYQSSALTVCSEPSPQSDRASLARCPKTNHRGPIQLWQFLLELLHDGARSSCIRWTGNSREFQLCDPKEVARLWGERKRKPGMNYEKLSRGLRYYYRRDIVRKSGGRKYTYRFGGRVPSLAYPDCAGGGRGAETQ
Procedure, shortened: as §1

ELF3 = molecular target: T5, ELF3 (Homo sapiens, UniProt P78545 1-371); details: protein: recombinant; tags: N-terminal GST; dsDNA, one strand shown
T5 sequence: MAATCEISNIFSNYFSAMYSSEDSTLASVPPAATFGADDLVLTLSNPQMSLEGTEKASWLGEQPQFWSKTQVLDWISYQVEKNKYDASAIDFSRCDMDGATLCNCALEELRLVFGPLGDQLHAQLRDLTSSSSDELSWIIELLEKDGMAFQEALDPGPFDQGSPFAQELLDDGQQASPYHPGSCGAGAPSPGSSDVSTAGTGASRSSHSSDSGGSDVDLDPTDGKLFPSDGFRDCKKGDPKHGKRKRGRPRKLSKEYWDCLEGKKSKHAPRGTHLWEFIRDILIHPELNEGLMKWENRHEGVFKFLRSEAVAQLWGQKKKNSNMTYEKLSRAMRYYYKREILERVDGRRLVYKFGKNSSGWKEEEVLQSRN
Procedure, shortened: as §1

CRX = CRX (Homo sapiens, UniProt O43186 1-299); details: protein: recombinant; tags: N-terminal GST; dsDNA, one strand shown
Procedure, shortened: as §1

ETV1 = ETV1 (Homo sapiens, UniProt P50549 1-477); details: protein: recombinant; tags: N-terminal GST; dsDNA, one strand shown
Procedure, shortened: as §1

ERF = molecular target: T6, ERF (Homo sapiens, UniProt P50548 1-548); details: protein: recombinant; tags: N-terminal GST; dsDNA, one strand shown
T6 sequence: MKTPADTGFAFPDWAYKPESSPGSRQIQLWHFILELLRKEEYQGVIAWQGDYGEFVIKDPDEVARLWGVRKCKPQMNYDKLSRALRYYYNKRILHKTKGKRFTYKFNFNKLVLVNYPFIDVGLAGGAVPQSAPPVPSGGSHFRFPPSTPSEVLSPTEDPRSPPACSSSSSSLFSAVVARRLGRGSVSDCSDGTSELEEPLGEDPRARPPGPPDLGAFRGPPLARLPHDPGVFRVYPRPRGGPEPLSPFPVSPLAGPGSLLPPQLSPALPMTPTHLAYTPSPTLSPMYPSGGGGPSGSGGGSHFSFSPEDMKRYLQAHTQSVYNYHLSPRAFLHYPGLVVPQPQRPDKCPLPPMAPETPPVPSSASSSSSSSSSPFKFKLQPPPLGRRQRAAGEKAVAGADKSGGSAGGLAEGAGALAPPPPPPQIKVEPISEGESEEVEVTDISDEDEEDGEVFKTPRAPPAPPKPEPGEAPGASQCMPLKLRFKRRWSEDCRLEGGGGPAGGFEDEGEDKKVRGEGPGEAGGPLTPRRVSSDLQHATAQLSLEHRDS
Procedure, shortened: as §1

ETV3L = molecular target: T7, ETV3L (Homo sapiens, UniProt Q6ZN32 1-361); details: protein: recombinant; tags: N-terminal GST; dsDNA, one strand shown
T7 sequence: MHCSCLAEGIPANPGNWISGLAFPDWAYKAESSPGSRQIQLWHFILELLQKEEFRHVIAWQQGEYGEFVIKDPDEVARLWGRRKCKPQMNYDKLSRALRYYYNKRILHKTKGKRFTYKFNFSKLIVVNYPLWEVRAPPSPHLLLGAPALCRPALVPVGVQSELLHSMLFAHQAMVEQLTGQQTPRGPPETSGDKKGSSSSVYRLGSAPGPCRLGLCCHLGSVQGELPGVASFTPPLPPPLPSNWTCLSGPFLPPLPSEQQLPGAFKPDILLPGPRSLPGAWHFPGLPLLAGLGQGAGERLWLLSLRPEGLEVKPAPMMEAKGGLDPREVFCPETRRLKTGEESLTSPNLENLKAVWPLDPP
Procedure, shortened: as §1

ETS2 = molecular target: T8, ETS2 (Homo sapiens, UniProt P15036 1-469); details: protein: recombinant; tags: N-terminal GST; dsDNA, one strand shown
T8 sequence: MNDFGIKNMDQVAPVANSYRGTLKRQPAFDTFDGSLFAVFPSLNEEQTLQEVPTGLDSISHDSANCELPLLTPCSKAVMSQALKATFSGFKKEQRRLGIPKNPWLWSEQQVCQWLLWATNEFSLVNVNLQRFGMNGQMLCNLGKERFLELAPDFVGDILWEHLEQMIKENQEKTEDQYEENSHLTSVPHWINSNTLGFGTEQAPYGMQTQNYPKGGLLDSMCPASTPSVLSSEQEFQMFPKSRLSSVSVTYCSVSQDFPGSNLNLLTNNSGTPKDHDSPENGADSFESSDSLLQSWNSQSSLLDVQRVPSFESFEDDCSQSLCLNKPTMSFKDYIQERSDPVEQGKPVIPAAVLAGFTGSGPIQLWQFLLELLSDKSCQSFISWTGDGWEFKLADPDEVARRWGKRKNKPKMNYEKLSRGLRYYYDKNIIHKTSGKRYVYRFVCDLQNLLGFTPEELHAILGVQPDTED
Procedure, shortened: as §1

SPDEF = molecular target: T9, SPDEF (Homo sapiens, UniProt O95238 1-335); details: protein: recombinant; tags: N-terminal GST; dsDNA, one strand shown
T9 sequence: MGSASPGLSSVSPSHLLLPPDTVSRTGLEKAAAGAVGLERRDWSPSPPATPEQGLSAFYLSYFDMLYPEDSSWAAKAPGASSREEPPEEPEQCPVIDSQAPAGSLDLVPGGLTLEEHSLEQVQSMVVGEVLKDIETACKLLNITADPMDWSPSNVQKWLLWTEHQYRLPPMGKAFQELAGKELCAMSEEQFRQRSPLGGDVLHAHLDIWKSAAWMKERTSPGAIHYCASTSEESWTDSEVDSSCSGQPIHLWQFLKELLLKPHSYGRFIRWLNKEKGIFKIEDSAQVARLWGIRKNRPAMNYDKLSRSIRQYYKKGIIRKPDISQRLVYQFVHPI
Procedure, shortened: as §1

ETV7 = molecular target: T10, ETV7 (Homo sapiens, UniProt Q9Y603 1-341); details: protein: recombinant; tags: N-terminal GST; dsDNA, one strand shown
T10 sequence: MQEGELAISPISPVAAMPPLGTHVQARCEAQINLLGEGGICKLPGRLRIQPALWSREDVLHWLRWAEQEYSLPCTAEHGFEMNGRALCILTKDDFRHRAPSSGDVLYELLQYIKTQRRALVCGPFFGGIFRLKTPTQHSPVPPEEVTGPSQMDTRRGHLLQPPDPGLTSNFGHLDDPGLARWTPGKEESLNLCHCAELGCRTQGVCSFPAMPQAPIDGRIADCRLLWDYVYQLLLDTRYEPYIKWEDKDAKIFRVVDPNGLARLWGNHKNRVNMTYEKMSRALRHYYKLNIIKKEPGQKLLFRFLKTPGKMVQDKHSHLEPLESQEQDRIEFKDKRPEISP
Procedure, shortened: as §1

ELF5 = molecular target: T11, ELF5 (Homo sapiens, UniProt Q9UKW6-2 1-255); details: protein: recombinant; tags: N-terminal GST; dsDNA, one strand shown
T11 sequence: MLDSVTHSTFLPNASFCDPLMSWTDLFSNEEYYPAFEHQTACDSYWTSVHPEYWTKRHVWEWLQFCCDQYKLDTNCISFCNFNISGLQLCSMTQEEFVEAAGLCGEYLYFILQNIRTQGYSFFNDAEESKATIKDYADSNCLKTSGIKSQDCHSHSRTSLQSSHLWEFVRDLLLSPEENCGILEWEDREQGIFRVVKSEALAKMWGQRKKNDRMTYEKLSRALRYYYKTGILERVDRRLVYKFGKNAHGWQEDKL
Procedure, shortened: as §1

ETV3 = molecular target: T12, ETV3 (Homo sapiens, UniProt P41162-2 1-143); details: protein: recombinant; tags: N-terminal GST; dsDNA, one strand shown
T12 sequence: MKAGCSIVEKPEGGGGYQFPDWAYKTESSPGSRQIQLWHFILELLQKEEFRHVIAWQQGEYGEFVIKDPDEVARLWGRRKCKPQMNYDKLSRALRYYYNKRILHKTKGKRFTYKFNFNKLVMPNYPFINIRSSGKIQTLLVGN
Procedure, shortened: as §1

ETV6 = ETV6 (Homo sapiens, UniProt P41212 1-452); details: protein: recombinant; tags: N-terminal GST; dsDNA, one strand shown
Procedure, shortened: as §1

CRX, sequence (O43186 whole entry): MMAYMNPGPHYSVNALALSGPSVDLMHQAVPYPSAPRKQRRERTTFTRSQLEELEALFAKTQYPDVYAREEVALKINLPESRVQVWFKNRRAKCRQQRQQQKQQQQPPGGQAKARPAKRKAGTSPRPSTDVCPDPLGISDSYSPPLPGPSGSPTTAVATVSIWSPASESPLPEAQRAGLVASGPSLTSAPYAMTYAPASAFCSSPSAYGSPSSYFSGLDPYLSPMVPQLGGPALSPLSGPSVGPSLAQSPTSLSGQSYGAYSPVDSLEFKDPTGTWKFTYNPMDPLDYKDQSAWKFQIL
ETV6, sequence (P41212 whole entry): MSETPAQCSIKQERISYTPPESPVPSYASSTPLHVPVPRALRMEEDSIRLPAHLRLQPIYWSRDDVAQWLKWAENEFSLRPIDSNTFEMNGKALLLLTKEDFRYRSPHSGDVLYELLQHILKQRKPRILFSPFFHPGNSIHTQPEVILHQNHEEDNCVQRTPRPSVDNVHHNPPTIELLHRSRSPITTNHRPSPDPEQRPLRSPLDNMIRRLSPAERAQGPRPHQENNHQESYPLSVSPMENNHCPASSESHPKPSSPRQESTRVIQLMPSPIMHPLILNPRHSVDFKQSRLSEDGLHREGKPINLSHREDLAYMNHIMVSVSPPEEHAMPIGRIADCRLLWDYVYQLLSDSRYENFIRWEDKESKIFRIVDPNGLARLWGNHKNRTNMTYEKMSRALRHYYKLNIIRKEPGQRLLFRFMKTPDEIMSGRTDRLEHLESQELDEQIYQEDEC
ETV1, sequence (P50549 whole entry): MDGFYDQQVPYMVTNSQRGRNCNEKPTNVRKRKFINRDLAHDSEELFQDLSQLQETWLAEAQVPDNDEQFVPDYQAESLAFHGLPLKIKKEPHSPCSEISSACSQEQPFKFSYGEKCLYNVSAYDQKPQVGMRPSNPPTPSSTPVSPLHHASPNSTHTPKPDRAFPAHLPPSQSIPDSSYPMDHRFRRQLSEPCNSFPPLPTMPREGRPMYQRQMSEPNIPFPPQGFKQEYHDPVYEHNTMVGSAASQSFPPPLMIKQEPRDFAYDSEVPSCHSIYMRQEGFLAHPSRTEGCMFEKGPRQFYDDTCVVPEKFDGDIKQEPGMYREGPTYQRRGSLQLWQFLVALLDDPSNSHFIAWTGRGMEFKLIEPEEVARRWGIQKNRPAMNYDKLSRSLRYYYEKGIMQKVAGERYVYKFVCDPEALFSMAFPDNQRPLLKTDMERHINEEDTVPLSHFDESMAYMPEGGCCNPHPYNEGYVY
ELF4, sequence (Q99607 whole entry): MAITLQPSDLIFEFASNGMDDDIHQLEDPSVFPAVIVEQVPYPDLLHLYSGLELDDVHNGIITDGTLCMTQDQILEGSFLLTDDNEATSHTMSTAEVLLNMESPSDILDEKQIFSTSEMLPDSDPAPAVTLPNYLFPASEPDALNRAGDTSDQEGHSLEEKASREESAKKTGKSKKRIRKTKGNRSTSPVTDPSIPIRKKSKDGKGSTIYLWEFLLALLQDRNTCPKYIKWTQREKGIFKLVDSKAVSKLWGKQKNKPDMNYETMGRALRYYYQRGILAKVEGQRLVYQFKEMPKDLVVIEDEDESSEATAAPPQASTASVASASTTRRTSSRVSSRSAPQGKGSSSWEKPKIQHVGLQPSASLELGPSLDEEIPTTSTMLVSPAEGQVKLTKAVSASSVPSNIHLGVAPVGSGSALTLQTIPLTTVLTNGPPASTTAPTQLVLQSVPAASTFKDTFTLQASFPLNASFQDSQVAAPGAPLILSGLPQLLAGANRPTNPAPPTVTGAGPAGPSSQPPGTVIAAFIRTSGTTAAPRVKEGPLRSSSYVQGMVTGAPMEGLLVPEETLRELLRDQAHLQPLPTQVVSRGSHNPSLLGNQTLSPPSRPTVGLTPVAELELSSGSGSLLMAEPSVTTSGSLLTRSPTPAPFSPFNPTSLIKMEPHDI
HSF1, sequence (Q00613 whole entry): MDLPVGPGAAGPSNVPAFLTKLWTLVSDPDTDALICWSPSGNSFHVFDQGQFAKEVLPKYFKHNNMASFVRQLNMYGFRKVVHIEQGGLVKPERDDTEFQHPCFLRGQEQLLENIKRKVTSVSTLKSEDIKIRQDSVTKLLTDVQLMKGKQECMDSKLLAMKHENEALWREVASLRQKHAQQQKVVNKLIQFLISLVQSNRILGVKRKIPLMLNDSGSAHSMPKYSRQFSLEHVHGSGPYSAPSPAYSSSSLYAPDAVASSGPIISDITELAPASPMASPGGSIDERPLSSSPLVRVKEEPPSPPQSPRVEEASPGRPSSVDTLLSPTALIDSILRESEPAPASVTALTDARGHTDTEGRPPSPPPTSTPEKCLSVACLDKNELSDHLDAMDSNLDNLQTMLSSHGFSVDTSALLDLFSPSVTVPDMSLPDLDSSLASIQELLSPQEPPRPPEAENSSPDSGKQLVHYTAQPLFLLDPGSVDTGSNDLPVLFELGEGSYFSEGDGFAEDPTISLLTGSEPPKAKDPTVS
ETV5, sequence (P41161 whole entry): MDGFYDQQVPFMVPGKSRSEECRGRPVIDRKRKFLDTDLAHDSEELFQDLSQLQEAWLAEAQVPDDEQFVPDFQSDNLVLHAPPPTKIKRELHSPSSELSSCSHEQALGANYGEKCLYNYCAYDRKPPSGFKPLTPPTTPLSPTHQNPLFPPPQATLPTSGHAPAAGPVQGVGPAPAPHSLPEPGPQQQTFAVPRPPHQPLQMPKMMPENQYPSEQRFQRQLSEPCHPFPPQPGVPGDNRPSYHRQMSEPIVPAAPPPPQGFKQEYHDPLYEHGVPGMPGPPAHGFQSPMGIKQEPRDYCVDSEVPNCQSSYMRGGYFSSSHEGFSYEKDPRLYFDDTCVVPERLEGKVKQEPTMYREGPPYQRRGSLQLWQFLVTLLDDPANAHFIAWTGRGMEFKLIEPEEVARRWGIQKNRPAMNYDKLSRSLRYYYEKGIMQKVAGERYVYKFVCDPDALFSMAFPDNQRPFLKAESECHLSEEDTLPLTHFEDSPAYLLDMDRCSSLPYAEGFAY

Question: What does the source list for CTCGCG?
Answer: binding signal (FEV): 1.35 fold enrichment (6-mer frequency, TF over GST control); binding signal (ETV5): 1.48 fold enrichment (6-mer frequency, TF over GST control); binding signal (HSF1): 1.55 fold enrichment (6-mer frequency, TF over GST control); binding signal (SPIC): 1.3 fold enrichment (6-mer frequency, TF over GST control); binding signal (ELF4): 1.48 fold enrichment (6-mer frequency, TF over GST control); binding signal (ELK4): 1.59 fold enrichment (6-mer frequency, TF over GST control); binding signal (ETV2): 1.39 fold enrichment (6-mer frequency, TF over GST control); binding signal (ELF3): 1.53 fold enrichment (6-mer frequency, TF over GST control); binding signal (CRX): 1.3 fold enrichment (6-mer frequency, TF over GST control); binding signal (ETV1): 1.47 fold enrichment (6-mer frequency, TF over GST control); binding signal (ERF): 1.41 fold enrichment (6-mer frequency, TF over GST control); binding signal (ETV3L): 1.44 fold enrichment (6-mer frequency, TF over GST control); binding signal (ETS2): 1.47 fold enrichment (6-mer frequency, TF over GST control); binding signal (SPDEF): 1.4 fold enrichment (6-mer frequency, TF over GST control); binding signal (ETV7): 1.38 fold enrichment (6-mer frequency, TF over GST control); binding signal (ELF5): 1.42 fold enrichment (6-mer frequency, TF over GST control); binding signal (ETV3): 1.42 fold enrichment (6-mer frequency, TF over GST control); binding signal (ETV6): 1.36 fold enrichment (6-mer frequency, TF over GST control)
